Shown are actives, neighbours in structure and some others; about 3.3% of the full set was active somewhere.
Cardio protect: cardioprotection against H2O2-induced cell death, primary screen, uHTS, H9c2 cells, ATPLite luminescence; 360,000 tested, 0.63% active; H9c2 cardiomyocytes, H2O2 injury protection, 2 h; protection from H2O2 cell death, % at 20 µM;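 active means compounds giving at least 50% protection of heart cells from peroxide-induced death in the single-dose screen, raw or plate-pattern-corrected value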;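 further: 0% = DMSO wells with peroxide and 100% = DMSO wells without peroxide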
Efflux pump mplx: inhibitors of Candida efflux pumps in yeast, primary screen, S. cerevisiae, Nile Red, multiplex | inhibition, % at 10 µM | S. cerevisiae Candida pump triplex | 330,000 tested, 0.44% active | AID 485275, 2010;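 active means plate passing quality check with inhibition over a set limit, or well fluorescence over plate mean plus 4 SD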;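 further: Nile Red retained in pooled yeast measured as flow cytometry median fluorescence; 0% = buffer negative control and 100% = Enniatin B positive control; higher means more Nile Red kept so more efflux inhibition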
KCC2 mod: KCC2 cotransporter modulators, thallium flux, primary screen, cell-based, HEK293 KCC2, FluoZin-2 fluorescence, MLSMR. Solute carrier family 12 member 5 (Homo sapiens), Q9H2X9. KCC2 cells, thallium flux FluoZin-2 fluorescence. B-score of Tl+ flux slope (higher = more flux/activation; lower = inhibition) at 10 µM. 190,000 tested, 2.2% active. AID 1456, 2008;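 active means thallium flux slope and its plate-corrected score both differing from the plate sample mean at a set confidence after two filtering rounds, in either direction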;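 further: slope of fluorescence scaled to starting intensity during 10 to 20 s after thallium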
Target sequence (Q9H2X9 whole entry, looked up): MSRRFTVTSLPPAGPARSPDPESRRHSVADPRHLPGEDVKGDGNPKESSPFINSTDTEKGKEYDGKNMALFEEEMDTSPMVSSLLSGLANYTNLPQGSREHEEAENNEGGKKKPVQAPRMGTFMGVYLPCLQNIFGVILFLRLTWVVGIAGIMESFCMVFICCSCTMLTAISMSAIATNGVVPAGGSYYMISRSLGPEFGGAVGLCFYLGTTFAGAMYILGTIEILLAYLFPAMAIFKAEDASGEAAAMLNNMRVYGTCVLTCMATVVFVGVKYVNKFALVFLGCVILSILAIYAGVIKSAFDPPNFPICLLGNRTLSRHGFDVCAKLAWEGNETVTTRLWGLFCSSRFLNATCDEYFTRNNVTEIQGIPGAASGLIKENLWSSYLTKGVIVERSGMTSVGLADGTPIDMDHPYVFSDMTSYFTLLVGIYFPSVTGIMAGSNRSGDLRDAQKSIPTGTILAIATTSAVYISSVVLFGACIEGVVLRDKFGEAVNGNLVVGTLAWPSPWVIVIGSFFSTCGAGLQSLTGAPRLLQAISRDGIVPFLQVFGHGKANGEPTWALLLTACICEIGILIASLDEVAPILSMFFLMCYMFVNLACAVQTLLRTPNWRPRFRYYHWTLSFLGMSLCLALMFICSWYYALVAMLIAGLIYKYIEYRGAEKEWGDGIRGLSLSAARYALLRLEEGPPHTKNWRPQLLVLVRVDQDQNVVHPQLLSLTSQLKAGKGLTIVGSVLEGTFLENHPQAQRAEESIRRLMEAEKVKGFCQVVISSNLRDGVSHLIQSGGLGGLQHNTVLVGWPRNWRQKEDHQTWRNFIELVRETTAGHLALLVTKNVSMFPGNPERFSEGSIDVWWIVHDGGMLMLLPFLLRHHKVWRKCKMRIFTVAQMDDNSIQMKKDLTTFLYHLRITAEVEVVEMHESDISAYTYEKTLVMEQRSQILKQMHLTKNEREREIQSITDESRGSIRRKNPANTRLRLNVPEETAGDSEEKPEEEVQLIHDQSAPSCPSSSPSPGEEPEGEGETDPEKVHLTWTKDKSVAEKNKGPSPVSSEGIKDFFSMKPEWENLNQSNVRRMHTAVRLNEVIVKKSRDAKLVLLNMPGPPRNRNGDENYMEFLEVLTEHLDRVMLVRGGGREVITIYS
Calb FLC: C. albicans growth inhibition with fluconazole, primary screen, CaCi-2 strain, Alamar Blue fluorescence | C. albicans CaCi-2 (fluconazole-resistant clinical isolate) + fluconazole, 48 h | growth inhibition, % (test concentration not listed) | 300,000 tested, 0.57% active;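 active means growth inhibition above about 58% in most replicates, limit read from the data, passing the limit was not always enough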;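 further: all wells also contain fluconazole at 8 µg/ml as a sub-toxic cotreatment; 0% = median of DMSO wells and 100% = median of geldanamycin control wells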
PHOSPHO1 block: PubChem AID 1565; inhibition, % at 13.3 µM; Phosphoethanolamine/phosphocholine phosphatase (Homo sapiens), Q8TCT1; 290,000 tested, 1.1% active; recombinant PHOSPHO1, absorbance phosphatase assay; in the data active means inhibition above about 60%
Active calls of the source: *; ? = inconclusive; . = no result given.

SMILES | Cardio protect | Efflux pump mplx | KCC2 mod | Calb FLC | PHOSPHO1 block
c1cncc(-c2nn3c(Cn4cnc5ccccc54)nnc3s2)c1 | -1.9 | 0.0 | 1.49 | 4.0 | 69.2*
Cc1[nH][nH]c(=O)c1C(c1ccc(-c2ccc(Cl)cc2Cl)o1)c1c(C)[nH][nH]c1=O | . | . | -1.87 | . | 64.2*
O=C(Nc1ccccc1Cl)c1cc(C2CCCN(C(=O)c3cccs3)C2)on1 (configuration not stated) | 0.6 | . | . | . | .
C=CCn1c(COc2ccccc2)nnc1SCC(=O)N/N=C/c1cc(Cl)ccc1O | 85.6* | -0.7 | -1.07 | -3.4 | -50.4
Nc1ccc2c(Cl)cc(Cl)cc2c1 | -15.1 | . | . | . | .
COc1ccccc1CNC(=O)CSc1n[nH]c(N)n1 | -0.4 | 0.0 | . | -0.9 | -1.8
CCOc1ccc(C(CC(=O)O)NC(=O)C(CC)c2ccccc2)cc1 (configuration not stated) | -4.3 | -0.2 | . | 2.7 | 19.7
CCCCOC1(c2ccccc2)NC(=S)NN=C1c1ccccc1 (configuration not stated) | . | 0.2 | . | 24.9 | 71.3*
CN(CC(=O)Nc1ccccc1Br)C(=O)CCc1nc2ccccc2c(=O)[nH]1 | 72.7* | 0.1 | . | . | .
CC(C)(C)OC(=O)NCCCCCNC(=O)c1nc[nH]c1C(=O)NCC(=O)OCc1ccccc1 | 20.0 | 0.3 | . | . | .
COc1cc(OC)cc(-c2nnc(Nc3nc4c(F)cccc4s3)o2)c1 | -16.3 | 0.0 | 9.14* | 114.9* | 0.6
Cc1ccc(-c2cn(-c3ccccc3)c(SCC(=O)NC3CCS(=O)(=O)C3)n2)cc1C (configuration not stated) | -2.6 | 0.8 | 11.7* | -1.7 | -20.3
COc1cnn(-c2ccccc2)c(=O)c1SCc1ccc(Cl)c(Cl)c1 | -7.0 | 0.1 | -0.751 | -29.9 | 87.9*
CCOc1ccc(NC(=O)C2=NN(c3ccccc3)C(=O)CC2)cc1S(=O)(=O)N1CCCCC1 | 20.1 | 0.2 | . | . | .
O=C(NCc1ccncc1)c1ccc(Cn2cc(C(F)(F)F)ccc2=O)cc1 | 2.8 | -0.1 | -0.0394 | 5.3 | 60.5*
O=C1C(Cl)=C(N2CCCC2)C(=O)N1c1ccccc1F | -0.6 | 0.0 | . | -2.4 | -2.4
CCOC(=O)C1=C(CSc2nc3c(cc2C#N)CN(C)CC3)OC(N)=C(C#N)C1c1ccccc1 (configuration not stated) | 24.8 | -0.1 | . | 1.3 | 97.6*
CC1CCCC(NC(=O)COC(=O)Cc2cn3ccsc3n2)C1C (configuration not stated) | 7.3 | . | -0.531 | . | 95.8*
Cc1ccc(-c2nn3c(C)nnc3s2)cc1NC(=O)COc1ccc(Cl)cc1 | 50.3* | 0.2 | -0.286 | -3.7 | -11.0
CCOC(=O)CSC1=C(C#N)C(c2ccccc2F)C(C(C)=O)=C(C)N1 (configuration not stated) | 2.1 | 0.2 | -1.31 | -6.2 | -91.6
COCCn1c(SCC(=O)NCCCN2CCCC2=O)nc2sc3c(c2c1=O)CCCC3 | -0.2 | . | . | . | .
CN1CCN(NC(=O)Nc2cc(Cl)cc(Cl)c2)CC1 | -11.6 | 0.0 | . | 9.9 | 11.1
Cc1c(C(=O)NC2CC(=O)N(c3ccc4c(c3)OCCO4)C2)cccc1[N+](=O)[O-] (configuration not stated) | -3.4 | 0.1 | . | -1.1 | .
Cc1c(C(=O)O)c(=S)sn1CCOc1ccccc1 | -3.5 | . | -2.5* | 8.3 | 12.4
CC1=NN(C(N)=S)C(=O)C1N=Nc1ccccc1C (configuration not stated) | -2.1 | -0.1 | 17.7* | 50.8 | -22.9
SMILES | Cardio protect | Efflux pump mplx | KCC2 mod | Calb FLC | PHOSPHO1 block
C=CCn1c(CNc2ccccc2)nnc1SCC(=O)N/N=C/c1ccc(O)cc1O | 85.1* | -0.2 | 1.04 | -1.5 | 38.2
Cc1csc2nc(COC(=O)CNC(=O)c3ccc(Cl)cc3)cc(=O)n12 | 2.8 | -0.2 | . | . | .
Nc1ccc2nc(-c3ccccn3)[nH]c2c1 | 17.2 | -0.1 | -0.0229 | -4.2 | -1.2
NC(=O)c1cccc(N=Cc2cc(Cl)cc(Cl)c2O)c1 | 47.5 | . | -0.658 | -0.7 | 34.9
CC(=O)NC(=S)Nc1sc2c(c1C#N)CCCCC2 | -30.1 | . | -0.39 | 25.2 | 11.2
CN(c1ccccc1C(=O)N1CCN(c2ccccc2F)CC1)S(=O)(=O)c1ccccc1 | 1.4 | 0.0 | . | ? | 37.0
O=C(CCN1CCN(C(c2ccccc2)c2ccccc2)CC1)N/N=C/c1ccc(O)cc1 | 10.9 | 0.2 | 0.781 | -14.9 | -5.2
Cc1sc(-n2c(C)ccc2C)c(C#N)c1C | -1.1 | 0.4 | . | -2.9 | 95.3*

Screening data from PubChem.
